According to the supplement of paper PMC9262897, “Low-cost anti-mycobacterial drug discovery using engineered E. coli” (Nature Communications, 2022):
Counter-ions that a name gives are not always drawn. ± gives the standard deviation of the averaged measurements.

Columns and labels:
Assay in all cases: growth (OD600 after 10 h); higher = more growth (less inhibition)
[1] = tested on: E. coli TESEC Alr+ wild-type control; conditions: compound 0.1 mM; raw OD600 reference: median of DMSO wells 0.241, cell-free background 0.041
Method: (§1)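 TESEC Mtb Alr E. coli, or the Alr+ wild-type control, in 384-well plates with Prestwick library compounds at 0.1 mM and 1% DMSO, across arabinose induction levels of 1E3 to 1E7 nM. Growth is read as OD600 after 10 h at 37 °C in triplicate biological replicates.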

[2] = tested on: E. coli TESEC Mtb Alr; conditions: compound 0.1 mM
Method: as §1

[3] = tested on: E. coli TESEC Mtb Asd; conditions: compound 0.1 mM
Method: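 TESEC E. coli strains in which the native enzyme is deleted and replaced by arabinose-inducible Mtb Asd, DapB, CysH or TrpD, each grown in its selective medium. Strains were screened against the Prestwick library at 0.1 mM and 1% DMSO in 384-well format at low and high arabinose induction. Growth is read as OD600 after 10 h in triplicate.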

[4] = tested on: E. coli TESEC Alr+ wild-type control; conditions: compound 0.1 mM; raw OD600 reference: median of DMSO wells 0.49, cell-free background 0.052
Method: (§2)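 TESEC Mtb Alr E. coli (ΔaraC ΔtolC ΔentC Δalr ΔdadX, arabinose-inducible Mtb Alr) or the Alr+ wild-type control strain, grown in defined M9-fructose medium without D-alanine in 96-well plates with Prestwick library compounds at 0.1 mM and 1% DMSO. Low Alr induction is 0.1 µM arabinose and high induction is 10 mM arabinose.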

[5] = tested on: E. coli TESEC Mtb Alr; conditions: compound 0.1 mM; remark: listed apart in the source
Method: as §2

[6] = arabinose 1000 nM, raw OD600 reference: median of DMSO wells 0.294, cell-free background 0.041
[7] = arabinose 10000 nM, raw OD600 reference: median of DMSO wells 0.264, cell-free background 0.041
[8] = arabinose 100000 nM, raw OD600 reference: median of DMSO wells 0.201, cell-free background 0.041
[9] = arabinose 1000000 nM, raw OD600 reference: median of DMSO wells 0.193, cell-free background 0.041
[10] = arabinose 10000000 nM, raw OD600 reference: median of DMSO wells 0.146, cell-free background 0.041
[11] = arabinose induction (level): High, raw OD600 reference: median of DMSO wells 0.331, cell-free background 0.041
[12] = arabinose induction (level): Low, raw OD600 reference: median of DMSO wells 0.417, cell-free background 0.041
[13] = arabinose 100 nM, raw OD600 reference: median of DMSO wells 0.413, cell-free background 0.052
[14] = arabinose 10000000 nM, raw OD600 reference: median of DMSO wells […], cell-free background 0.052

Row | SMILES | growth [1] | growth [2, 6] | growth [2, 7] | growth [2, 8] | growth [2, 9] | growth [2, 10] | growth [3, 11] | growth [3, 12] | growth [4] | growth [5, 13] | growth [5, 14]
1 | CN1CCN(c2c(F)cc3c(=O)c(C(=O)O)cn(CCF)c3c2F)CC1 [Fleroxacin] | 0.0517 ± 0.002 | 0.04717 ± 0.00045 | 0.0416 ± 0.0006 | 0.0505 ± 0.0014 | 0.0445 ± 0.00081 | 0.0554 ± 0.00072 | 0.0848 ± 0.0081 | 0.0766 ± 0.014 | 0.0565 ± 0.002 | 0.0555 ± 0.0013 | 0.05217 ± 5.8e-05
2 | CC(=O)O[C@H]1C[C@@H]2CC[C@@H]3[C@H](CC[C@@]4(C)[C@H]3C[C@H]([N+]3(C)CCCCC3)[C@@H]4OC(C)=O)[C@@]2(C)C[C@@H]1N1CCCCC1 [Vecuronium bromide] | 0.0818 ± 0.00093 | 0.0791 ± 0.0015 | 0.0482 ± 0.00074 | 0.07643 ± 0.00021 | 0.0518 ± 0.0023 | 0.07727 ± 0.00072 | 0.136 ± 0.0039 | 0.124 ± 0.0035 | 0.23 ± 0.013 | 0.396 ± 0.0098 | 0.0791 ± 0.0096
3 | NC(=O)N1c2ccccc2CC(=O)c2ccccc21 [Oxcarbazepine] | 0.236 ± 0.0086 | 0.269 ± 0.015 | 0.256 ± 0.0035 | 0.211 ± 0.03 | 0.171 ± 0.0024 | 0.146 ± 0.0084 | 0.225 ± 0.042 | 0.322 ± 0.043 | 0.601 ± 0.13 | 0.403 ± 0.0086 | 0.321 ± 0.0074
4 | O=C(N/N=C/c1ccc([N+](=O)[O-])o1)c1ccc(O)cc1 [Nifuroxazide] | 0.148 ± 0.0071 | 0.217 ± 0.018 | 0.0914 ± 0.0034 | 0.164 ± 0.022 | 0.0664 ± 0.0028 | 0.133 ± 0.0085 | 0.053 ± 0.00057 | 0.0519 ± 0.0049 | 0.0581 ± 0.0039 | 0.0646 ± 0.0031 | 0.0578 ± 0.0014
5 | CC(=O)CC(c1ccccc1)c1c(O)c2ccccc2oc1=O (stereo not drawn) [Warfarin] | 0.251 ± 0.012 | 0.273 ± 0.007 | 0.2271 ± 0.0011 | 0.139 ± 0.0062 | 0.15 ± 0.0059 | 0.126 ± 0.0063 | 0.351 ± 0.065 | 0.391 ± 0.072 | 0.492 ± 0.081 | 0.39 ± 0.0054 | 0.342 ± 0.012
6 | CCN(CC)CCOC(=O)C1(c2ccc([N+](=O)[O-])cc2)CCCC1 [Nitrocaramiphen hydrochloride] | 0.235 ± 0.015 | 0.281 ± 0.0086 | 0.253 ± 0.0047 | 0.148 ± 0.0071 | 0.147 ± 0.0043 | 0.137 ± 0.0018 | 0.205 ± 0.059 | 0.426 ± 0.0056 | 0.488 ± 0.054 | 0.412 ± 0.017 | 0.324 ± 0.03
7 | Nc1ccc(S(=O)(=O)Nc2ccnn2-c2ccccc2)cc1 [Sulfaphenazole] | 0.231 ± 0.0032 | 0.236 ± 0.0082 | 0.1522 ± 0.0011 | 0.197 ± 0.031 | 0.0993 ± 0.0064 | 0.149 ± 0.0051 | 0.335 ± 0.033 | 0.354 ± 0.0096 | 0.484 ± 0.04 | 0.429 ± 0.0073 | 0.233 ± 0.15
8 | O=C(O)c1cccnc1Nc1cccc(C(F)(F)F)c1 [Niflumic acid] | 0.113 ± 0.0057 | 0.0693 ± 0.0078 | 0.0488 ± 0.00046 | 0.145 ± 0.002 | 0.06687 ± 0.00065 | 0.099 ± 0.0016 | 0.15 ± 0.022 | 0.16 ± 0.018 | 0.206 ± 0.046 | 0.244 ± 0.066 | 0.0999 ± 0.0073
9 | COCCOC(=O)C1=C(C)NC(C)=C(C(=O)OC(C)C)C1c1cccc([N+](=O)[O-])c1 (stereo not drawn) [Nimodipine] | 0.18 ± 0.017 | 0.176 ± 0.062 | 0.0601 ± 0.0043 | 0.154 ± 0.0027 | 0.0632 ± 0.0037 | 0.08053 ± 0.00035 | 0.274 ± 0.024 | 0.487 ± 0.0068 | 0.325 ± 0.004 | 0.404 ± 0.025 | 0.0716 ± 0.011
10 | CN(C/C=C/C#CC(C)(C)C)Cc1cccc2ccccc12 [Terbinafine] | 0.214 ± 0.0072 | 0.272 ± 0.0085 | 0.226 ± 0.025 | 0.177 ± 0.0062 | 0.085 ± 0.0043 | 0.174 ± 0.0062 | 0.296 ± 0.046 | 0.41 ± 0.037 | 0.358 ± 0.013 | 0.145 ± 0.035 | 0.0574 ± 0.0026
11 | Cc1c(OCC(F)(F)F)ccnc1C[S+]([O-])c1nc2ccccc2[nH]1 (stereo not drawn) [Lansoprazole] | 0.131 ± 0.0017 | 0.164 ± 0.0045 | 0.242 ± 0.01 | 0.132 ± 0.0025 | 0.094 ± 0.0041 | 0.14 ± 0.0041 | 0.236 ± 0.024 | 0.191 ± 0.0085 | 0.377 ± 0.011 | 0.363 ± 0.035 | 0.163 ± 0.025
12 | CCC(=O)OCC(=O)[C@@]1(OC(=O)CC)[C@@H](C)C[C@H]2[C@@H]3CCC4=CC(=O)C=C[C@]4(C)[C@@]3(Cl)[C@@H](O)C[C@@]21C [Beclomethasone dipropionate] | 0.216 ± 0.0072 | 0.31 ± 0.028 | 0.28 ± 0.018 | 0.179 ± 0.013 | 0.12 ± 0.013 | 0.167 ± 0.0041 | 0.246 ± 0.032 | 0.3 ± 0.031 | 0.499 ± 0.027 | 0.442 ± 0.0072 | 0.247 ± 0.018
13 | CC(=O)NC[C@H]1CN(c2ccc(N3CCOCC3)c(F)c2)C(=O)O1 [Linezolid] | 0.047 ± 0.0002 | 0.0465 ± 0.0021 | 0.0406 ± 0.00046 | 0.0473 ± 0.0018 | 0.0402 ± 0.00055 | 0.0474 ± 0.0016 | 0.072 ± 0.0052 | 0.0786 ± 0.0075 | 0.0669 ± 0.00098 | 0.135 ± 0.055 | 0.0531 ± 0.0013
14 | O=C(O)c1ccccc1Nc1cccc(C(F)(F)F)c1 [Flufenamic acid] | 0.0528 ± 0.00081 | 0.05003 ± 0.00047 | 0.04063 ± 0.00038 | 0.0593 ± 0.0024 | 0.04467 ± 0.00032 | 0.05807 ± 0.00038 | 0.0691 ± 0.017 | 0.0784 ± 0.0046 | 0.114 ± 0.0046 | 0.0904 ± 0.038 | 0.0543 ± 0.00078
15 | C[C@H](CS)C(=O)N1CCC[C@H]1C(=O)O [Captopril] | 0.259 ± 0.003 | 0.291 ± 0.019 | 0.253 ± 0.012 | 0.198 ± 0.027 | 0.176 ± 0.0095 | 0.148 ± 0.011 | 0.358 ± 0.044 | 0.399 ± 0.027 | 0.475 ± 0.059 | 0.41 ± 0.0091 | 0.382 ± 0.021
16 | CCOC(=O)N1CCC(=C2c3ccc(Cl)cc3CCc3cccnc32)CC1 [Loratadine] | 0.146 ± 0.0043 | 0.17 ± 0.0039 | 0.205 ± 0.0047 | 0.173 ± 0.0098 | 0.0897 ± 0.0023 | 0.103 ± 0.0051 | 0.175 ± 0.01 | 0.246 ± 0.023 | 0.402 ± 0.0043 | 0.391 ± 0.0066 | 0.0517 ± 0.00062
17 | CC[C@H]1OC(=O)C[C@@H](O)[C@H](C)[C@@H](O[C@@H]2O[C@H](C)[C@@H](O[C@H]3C[C@@](C)(O)[C@@H](O)[C@H](C)O3)[C@H](N(C)C)[C@H]2O)[C@@H](CC=O)C[C@@H](C)C(=O)/C=C/C(C)=C/[C@@H]1CO[C@@H]1O[C@H](C)[C@@H](O)[C@@H](OC)[C@H]1OC [Tylosin] | 0.04133 ± 5.8e-05 | 0.0588 ± 0.0023 | 0.0397 ± 0.00017 | 0.0503 ± 0.0012 | 0.03953 ± 0.00032 | 0.0429 ± 0.0013 | 0.0667 ± 0.004 | 0.0597 ± 0.0035 | 0.0591 ± 0.00044 | 0.249 ± 0.12 | 0.0521 ± 0.00046
18 | CCCCC1(COC(=O)CCC(=O)O)C(=O)N(c2ccccc2)N(c2ccccc2)C1=O [Suxibuzone] | 0.203 ± 0.0032 | 0.291 ± 0.013 | 0.244 ± 0.0044 | 0.192 ± 0.019 | 0.188 ± 0.0095 | 0.1314 ± 0.001 | 0.305 ± 0.052 | 0.427 ± 0.026 | 0.521 ± 0.1 | 0.401 ± 0.0076 | 0.341 ± 0.0062
